Most compounds without a hit are left out; they make up all but 19% or so of the library.
TDP1 cell noCPT – qHTS for Inhibitors of human tyrosyl-DNA phosphodiesterase 1 (TDP1): qHTS in cells in absence of CPT; AID 686978, 2013; Potency, µM (highest dose often 46.2 µM), without a hit: top-dose activity change, negative = growth inhibition, hits mostly inhibitors; DT40 Tdp1-/- hTDP1 cells, no CPT, ATP luminescence, 48 h; hit rate 15% among 420,000; also: potency is read from the fitted curve at half-maximal effect; nearly all actives have a fitted effect of over 55% in size
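Luminescent ATP content (CellTiter-Glo) served as the growth readout. Knockout chicken DT40 cells expressing human TDP1 were exposed to compounds without camptothecin for a minimum 48 hr at 37 °C.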
HT1080 IDH1KD tx – toxicity to HT-1080 IDH1 knockdown cells (counter line) | hit rate 2% among 360,000 | Potency, µM (titrated, usually from 46.1 µM), inactives show at the highest dose activity, negative = toxicity, usual class: cytotoxic | HT-1080 IDH1 knockdown viability, ATP luminescence, 48 h;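 also: potency is read from the fitted curve at half-maximal effect; 0% = DMSO wells and -100% = cell-free medium wells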
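% activity derives from luminescence (CellTiter-Glo), normalised to DMSO and no-cell wells. HT-1080-IDH1KD cells, 750/well, had 48 h compound exposure at 37 °C.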
HT1080-NT tox – kills 2HG-producing HT-1080-NT fibrosarcoma cells | hit rate 1.6% among 360,000 | Potency, µM (titrated, usually from 46.1 µM), without a hit: at the highest dose activity, negative = less viability, most hits filed as cytotoxic | HT-1080-NT fibrosarcoma viability, CellTiter-Glo ATP luminescence, 48 h;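 also: NT is the 2HG producing partner of a matched IDH1 knockdown line; potency is read from the fitted curve at half-maximal effect; 0% = DMSO-treated cells and -100% = media-only wells without cells; nearly all actives have a fitted effect of over 55% in size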
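Luminescent CellTiter-Glo readout after 48 hours of compound exposure at 37 degrees C defined viability of HT-1080-NT cells. Activity was normalized to DMSO wells and cell-free media wells; concentration-response curves were fitted and assigned curve classes.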
IL-1B inflam inh – blocks inflammasome-driven IL-1 beta release | THP-1 LPS/ATP IL-1B secretion, AlphaLISA, 16 h; hits give low values | activity change, % at 57.5 µM | hit rate 4.7% among 360,000; in the data active = activity change below about -50%; inconclusive = mostly about -30% to -49%
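Secreted IL-1B measured by AlphaLISA bead assay after 16 h compound exposure of THP-1 cells; compounds (final up to 57.5 uM) added 1 h before LPS (250 ng/mL) and ATP (1.25 mM) stimulation; lower signal means less secretion.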
ELG1 DNA repair – ELG1-dependent DNA repair inhibition | Potency, µM (top dose mostly 46.1 µM), without a hit: at the highest dose activity change, negative = inhibition, actives largely listed as inhibitors | AID 504467 | hit rate 2.3% among 330,000 | HEK293T ELG1-luciferase reporter, luminescence, 16 h; DNA damage induced by 5-fluorouridine; also: potency is read from the fitted curve at half-maximal effect; nearly all actives have a fitted effect of over 55% in size
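Overnight (16 hr) co-exposure of 2,000 cells/well to 5-fluorouridine and compound at 37 °C preceded detection. Luciferase was quantified via ONE-Glo luminescence; loss of signal denotes inhibition.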
DT40 TDP1 CPT – growth inhibition of DT40 Tdp1-/-;hTDP1 cells with camptothecin (screen for TDP1 inhibitors); chicken DT40 Tdp1-/-;hTDP1 cells + 20 nM CPT, ATP luminescence, 48 h; Potency, µM (series often up to 46.2 µM), for inactives: top-dose activity change, negative = growth inhibition, usual class: inhibitors; hit rate 12% among 420,000; AID 686979; also: potency is read from the fitted curve at half-maximal effect; nearly all actives have a fitted effect of over 55% in size
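Cell growth measured by CellTiter-Glo luminescence after a minimum 48 h, 37 C compound exposure with 20 nM CPT in Tdp1-knockout DT40 cells stably expressing hTDP1, seeded 400/well; qHTS titration format.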
Starred values were filed as active, the others as inactive; ? = inconclusive; . = no result given; [ ] = remark or other dose. Unless noted, calls follow the shape of the dose curve; as a rule, active = well fitted curve in the direction sought with a large enough effect; inconclusive = small, poorly fitted or top-dose-only effect, or another doubt; inactive = no such curve, though single readings can be large; an effect the other way counts as inactive or inconclusive. Unless noted, % is scaled to controls: 0 for no effect and ±100 for the full control effect.

SMILES	TDP1 cell noCPT	HT1080 IDH1KD tx	HT1080-NT tox	IL-1B inflam inh	ELG1 DNA repair	DT40 TDP1 CPT
CC(=O)c1ccc(N2CCN(C(=O)c3cc4ccc5cccnc5c4[nH]3)CC2)cc1	18µM*	.	.	.	.	15µM*
Cc1ccc2oc(-c3cccc(NC(=O)COc4ccc(Cl)cc4)c3C)nc2c1	-19%	.	.	.	.	-21%
CCOc1ccc(/C=C/C2=CC(C)(C)NC(=S)N2)cc1	?	?	-8%	0	?	15µM*
COCCCN=Cc1c(-c2ccccc2)[nH]n(-c2nc3ccccc3s2)c1=O	?	0%	-14%	?	-17%	26µM*
CCCN(CC(=O)Nc1ccccc1C)C(=O)c1ccc(S(=O)(=O)N2CCC(C)CC2)cc1	?	-1%	-2%	-4	12%	-28%
COc1ccc(N2CCN(C(=O)c3cccn4c(=O)c5ccc(Cl)cc5nc34)CC2)cc1	-10%	.	.	.	.	-11%
CN1CCN(c2nc(-c3ccc(Br)cc3)nnc2-c2ccccc2)CC1	12µM*	21µM*	?	-58*	?	16µM*
CCN(C(=O)CSc1nnc(CNc2cccc(OC)c2)n1C1CCCCC1)C1CCS(=O)(=O)C1 (stereo not drawn)	?	-6%	-2%	7	-3%	-12%
CCOC(=O)C1CCCN(C(=O)c2cccc(S(=O)(=O)N(C)c3ccc(OC)cc3)c2)C1 (stereo not drawn)	?	2%	1%	20	-12%	?
O=C(CSC1=Nc2ccccc2C2CC=NN12)Nc1ccc(F)cc1Cl (stereo not drawn)	?	-8%	-6%	-2	10%	?
O=C(C=Cc1ccc2c(c1)OCO2)C=Cc1ccc2c(c1)OCO2	23µM*	11%	7%	-18	.	?
NC(=O)c1ncn([C@@H]2O[C@H](CNCc3c(OCc4ccccc4F)ccc4ccccc34)[C@@H](O)[C@H]2O)n1	-9%	7%	6%	-19	.	6%
COc1cc(C(=O)N2CCC(C(=O)Nc3cccc(C(C)=O)c3)CC2)cc(OC)c1OC	?	0%	1%	-6	-14%	?
COc1ccc(CNC(=O)c2cnc3ccc(C)cn3c2=O)cc1	-5%	.	.	.	.	-1%
CCOC(=O)c1cc(-c2ccccc2)n(CC(=O)N(C)c2ccc(OC)cc2)c1C	23µM*	.	.	.	.	?
CCNC(=S)NNC(=O)c1cc(-c2ccc(OC)cc2)nc2ccccc12	4.1µM*	18µM*	10µM*	-4	?	3.7µM*
COc1ccc(CNC(=O)CCCn2ccc3cc(S(=O)(=O)N4CCCC4)ccc32)cc1	12µM*	?	?	37	?	18µM*
c1ccc(CNc2nc(-c3cccnc3)nc3ccccc23)cc1	?	8%	-1%	-11	?	?
COc1ccc2[nH]cc(CCNc3nc(-c4ccc(C(=O)N(C)C)cc4)nc4ccccc34)c2c1	7.3µM*	.	.	.	.	21µM*
COc1ccc(C(=O)c2ccc(Cl)cc2)c2ccccc12	?	-28%	-24%	-11	-29%	?
COc1ccccc1NC(=O)CSc1nc(-c2ccc(C(C)(C)C)cc2)c(C#N)c(=O)[nH]1	-8%	.	.	.	.	-15%
CCCCOCCCNC(=O)C[C@@H]1C[C@@]2(C(=O)OCC)CCC=C2N(Cc2ccc3c(c2)OCO3)C1=O	16µM*	0%	-15%	-9	.	21µM*
O=C1c2ccccc2CC[C@H]1CNCCc1ccc(O)cc1	13µM*	.	.	.	.	13µM*
Cc1cccc(C(=O)NC2CC3CCCC(C2)N3S(=O)(=O)c2ccccc2)c1 (stereo not drawn)	18µM*	-6%	-6%	-56*	23µM*	13µM*
Cc1nn2c(N3CCN(CCO)CC3)c3c(nc2c1-c1ccccc1)CCCC3	?	?	18µM*	.	?	?
SMILES	TDP1 cell noCPT	HT1080 IDH1KD tx	HT1080-NT tox	IL-1B inflam inh	ELG1 DNA repair	DT40 TDP1 CPT
O=C(/C=C/c1ccccc1)c1ccccn1	16µM*	?	?	-12	?	23µM*
CCn1c(SCC(=O)c2[nH]c(C)c(C(C)=O)c2C)nnc1-c1cccs1	18µM*	-10%	-2%	0	?	?
Cc1ccc(COCCN2CCN(S(=O)(=O)c3ccc(C)cc3)CCC2=O)cc1	?	1%	3%	34	-16%	?
Cn1c(CNC(=O)c2ccccc2F)nnc1SCC(=O)c1ccccc1	-3%	0%	1%	-5	15%	10%
CCOc1ccc(Nc2ncnc3c2c(-c2ccccc2)cn3-c2cccc(C)c2)cc1	-11%	.	.	.	.	-10%
CCOC(=O)c1cnc2c(-c3ccc(Cl)cc3)c(C)nn2c1N	-4%	16%	15%	-2	28%	-22%
O=C(Nc1ccc(Cl)cc1)N1CCN(Cc2ccc3c(c2)OCO3)CC1	-22%	-22%	-5%	0	-22%	-13%
